The antibiotic and cytotoxicity screens of Wong et al. (2023)
The whole screen tested about 39,000 compounds, of which about 3,300 (8.5%) were called active. The entries come from a sample that favours actives as a whole.

system: HepG2; test: cytotoxicity call (relative viability < 0.9); conditions: 10 µM

Row | Compound | cytotoxicity call
1 | C[C@@H]1CN([C@@H](C)CO)C(=O)Cc2cc(NC(=O)Cc3cn(C)c4ccccc34)ccc2O[C@@H]1CN(C)Cc1ccc(C(F)(F)F)cc1 | active
2 | C[C@@H]1CCCCO[C@@H](CN(C)C(=O)c2ccncc2)[C@H](C)CN([C@H](C)CO)C(=O)c2cc(NS(C)(=O)=O)ccc2O1 | inactive
3 | C[C@H](CO)N1C[C@H](C)[C@@H](CN(C)C(=O)Nc2ccc(C(F)(F)F)cc2)Oc2c(NC(=O)Nc3cccc4ccccc34)cccc2C1=O | active
4 | C[C@@H]1CN([C@H](C)CO)C(=O)Cc2cc(NS(C)(=O)=O)ccc2O[C@@H]1CN(C)Cc1ccc2c(c1)OCO2 | inactive
5 | COc1ccc([Si](C)(C)[C@H]2[C@H](CC(=O)N3Cc4ccccc4C[C@H]3CO)O[C@@]3(C(=O)N(C)c4c(Br)cc(C)cc43)[C@@H]2C)cc1 | inactive
6 | C[C@@H]1CN([C@H](C)CO)C(=O)c2cc(NC(=O)Nc3ccc(C(F)(F)F)cc3)ccc2O[C@@H]1CN(C)Cc1ccc2c(c1)OCO2 | active
7 | Clc1ccc(CCC(Cn2ccnc2)Sc2c(Cl)cccc2Cl)cc1 (stereo not given) | inactive
8 | C[C@@H]1CN([C@@H](C)CO)C(=O)CCCn2nncc2CO[C@@H]1CN(C)S(=O)(=O)c1ccc(C#N)cc1 | inactive
9 | C[C@@H]1CN([C@H](C)CO)C(=O)c2cc(C#Cc3ccccc3F)cnc2O[C@H]1CN(C)C(=O)Cc1ccncc1 | inactive
10 | CC(C)CC#Cc1ccc2c(c1)O[C@@H](CN(C)Cc1cncnc1)[C@@H](C)CN([C@H](C)CO)S2(=O)=O | inactive
11 | COc1ccc(NC(=O)N(C)C[C@@H]2OCCCC[C@@H](C)Oc3ccc(NC(=O)Nc4ccc(C(F)(F)F)cc4)cc3C(=O)N([C@H](C)CO)C[C@@H]2C)cc1 | inactive
12 | C[C@@H]1CN([C@H](C)CO)C(=O)c2cc(NC(=O)Nc3ccc(C(F)(F)F)cc3)ccc2O[C@H]1CN(C)C(=O)NC1CCCCC1 | inactive
13 | C[C@H](CO)N1C[C@H](C)[C@H](CN(C)Cc2ccc3c(c2)OCO3)Oc2ccc(NC(=O)C3CC3)cc2CC1=O | inactive
14 | O=C1C(=O)N(C[C@@H](O)COc2cccc3ccccc23)C(=O)C(=O)N1C[C@@H](O)COc1cccc2ccccc12 | inactive
15 | COc1ccc(S(=O)(=O)N(C)C[C@@H]2Oc3c(NC(=O)Nc4cccc5ccccc45)cccc3C(=O)N([C@@H](C)CO)C[C@H]2C)cc1OC | inactive
16 | C[C@H](CO)N1C[C@H](C)[C@H](CN(C)CC2CCCCC2)Oc2ccc(NC(=O)Nc3cccc4ccccc34)cc2CC1=O | inactive
17 | C[C@@H]1CN([C@H](C)CO)C(=O)c2cc(NC(=O)c3ccccc3)ccc2O[C@@H](C)CCCCO[C@H]1CN(C)C(=O)Nc1cccc2ccccc12 | active
18 | COc1ccc(S(=O)(=O)N(C)C[C@H]2Oc3ncc(Br)cc3C(=O)N([C@@H](C)CO)C[C@@H]2C)cc1 | inactive
19 | C[C@H](CO)N1C[C@H](C)[C@@H](CN(C)Cc2ccccc2)OCCCC[C@H](C)Oc2ccc(NC(=O)Nc3ccccc3)cc2C1=O | inactive
